High-throughput results: PubChem BioAssay, National Center for Advancing Translational Sciences (NCATS)
Sampled rows, rich in hits. Any-hit rate of the full collection: about 12%.
G9a inh: G9a (human) methyltransferase inhibition | 8.8% of 350,000 active | AID 504332 | G9a H3K9 monomethylation, AlphaScreen, 2 h | Potency, µM (highest dose often 102 µM), inactives show at the highest dose activity, negative = inhibition, actives largely listed as inhibitors; note: % is set by controls: 0 for no effect and ±100 for the full control effect; nearly all actives have a fitted effect of over 75% in size
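Enzyme 20 nM + cpd, 15 min RT; add b-H3K9 pep 500 nM / SAM 20 uM; 2 h RT; anti-H3K9me1 Ab 0.5 ug/mL + SA donor / anti-rabbit acceptor beads 20 ug/mL each, 10 min; AlphaScreen read.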
HP1b binding inh: inhibitors of HP1-beta chromodomain binding to methylated histone tails | P83916 | AlphaScreen HP1-beta / biotin-H3K9me3 peptide binding | Potency, µM (top dose mostly 114 µM), without a hit: at the top dose activity change, negative = inhibition, hits mostly inhibitors | 0.56% of 390,000 active | AID 540317; note: nearly all actives have a fitted effect of over 70% in size
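HP1-beta protein (50 nM final) preincubated 30 min at room temperature with biotinylated H3(1-18)K9me3 peptide (50 nM) in PBS pH 7.4, 0.01% Tween-20, then compound added for 30 min. AlphaScreen streptavidin donor/nickel chelate acceptor beads (10 ug/mL final), 30 min dark, luminescence read.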
Sfp PPTase inh: inhibitors of Bacillus subtilis Sfp phosphopantetheinyl transferase; 3.5% of 310,000 active; Q9F4F7; Biochemical Sfp PPTase activity, qHTS; Potency, µM, for the others: largest response in the series, negative = inhibition, usual class: inhibitors;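 note: the enzyme is Sfp with the accession as filed and its product quenches rhodamine fluorescence; 0% = enzyme reaction without inhibitor and -100% = no enzyme wells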
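Compounds were incubated with enzyme (final 15 nM) for 15 min at room temperature before substrate addition started the reaction. Fluorescence at 525 nm excitation, 598 nm emission was recorded immediately and after 30 minutes.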
JMJD2A Tudor: inhibitors of human JMJD2A Tudor domain; 4.4% of 390,000 active; AID 504339; O75164; Potency, µM (highest dose often 114 µM), inactives show at the highest dose activity change, negative = inhibition, hits mostly inhibitors; AlphaScreen JMJD2A-Tudor / H3K4me3 peptide binding; note: % is set by controls: 0 for no effect and ±100 for the full control effect; nearly all actives have a fitted effect of over 50% in size
BAZ2B block: BAZ2B (human) inhibition; 4.4% of 360,000 active; AlphaScreen BAZ2B-H3K14Ac peptide displacement; Potency, µM (top dose mostly 114 µM), for the others: at the highest dose activity change, negative = inhibition, hits mostly inhibitors; Q9UIF8; note: % is set by controls: 0 for no effect and ±100 for the full control effect; nearly all actives have a fitted effect of over 60% in size
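Protein-peptide AlphaScreen: BAZ2B 50 nM, b-H3K14Ac 50 nM, 1x PBS pH 7.4 + 0.01% Tween-20. Preincubation 30 min RT; cpd 30 min RT (top 110 uM); beads 20 min RT, light-protected.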
L3MBTL1 block: inhibitors of human L3MBTL1 | AlphaScreen L3MBTL1–H3K9me1 peptide binding | Potency, µM (series often up to 57.1 µM), without a hit: at the top dose activity, negative = inhibition, usual class: inhibitors | 0.66% of 230,000 active; note: % is set by controls: 0 for no effect and ±100 for the full control effect; nearly all actives have a fitted effect of over 60% in size
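AlphaScreen proximity signal between nickel-chelate acceptor and streptavidin donor beads (final 10 ug/mL) reports binding of 50 nM L3MBTL1 to 75 nM biotin-H3 K9me1 peptide; complex incubated with compounds 30 min at room temperature; cefsulodin titration as control.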
An asterisk follows results filed as active; ? = inconclusive; · = no result shown; [ ] = remark or other dose. Calls come from the whole dose curve; as a rule, active = well fitted curve in the direction sought with a large enough effect; inconclusive = small, poorly fitted or top-dose-only effect, or another doubt; inactive = no such curve, though single readings can be large; an effect the other way counts as inactive or inconclusive. Potency is the fitted concentration of half-maximal effect.

SMILES	G9a inh	HP1b binding inh	Sfp PPTase inh	JMJD2A Tudor	BAZ2B block	L3MBTL1 block
CC1CCCN(S(=O)(=O)c2ccc(NC(=O)Cc3ccc(S(=O)(=O)N4CCOCC4)s3)cc2)C1 (stereo unspecified)	3.98µM*	-4.5%	·	-21.4%	7.5%	-4.1%
O=C1c2ccc([N+](=O)[O-])cc2S(=O)(=O)N1Cc1ccccc1	11.2µM*	?	-7.1%	?	?	·
CN(Cc1ccccc1)C(=S)NC(=O)c1ccccc1	50.1µM*	19.4%	10.0%	-24.5%	-24.8%	-5.9%
O=C(/C(=C/O)N=Nc1ccccc1)c1ccco1	-48.5%	?	-3.5%	?	?	-13.1%
O=C1CS/C(=N/N=C/c2ccccc2)N1Cc1ccco1	·	7.9%	?	-17.4%	-11.3%	-0.3%
COc1cc(/C=C2/C(=O)NN(c3cccc(C)c3)C2=O)ccc1OC(=O)c1ccco1	?	-6.9%	44.7µM*	-23.0%	?	-11.4%
Cc1nc2c(C(=O)N3CCOCC3)cnn2c(C)c1Cc1ccc(Cl)cc1	2.8%[12.7 µM]	14.3%	4.6%	-1.9%	-6.7%	1.6%
COc1ccc(-c2nc3c(c4c2C[C@H](c2ccccc2)OC4)CN(C(=O)NCCc2c[nH]c4ccccc24)CC3)c(C)c1	·	·	16.1%	·	·	·
CN(C)c1ccc(C(=O)n2nnc3ccccc32)cc1	-26.3%	62.6%	1.4%	22.6%	7.4%	·
COc1ccc(NC(=O)CS(=O)CC(=O)Nc2ccc(-n3cnnn3)c(C)c2)cc1 (stereo unspecified)	-2.4%	19.7%	7.7%	3.6%	4.7%	·
CCOc1ccc2ncc(C(=O)c3ccc(OC)cc3)c(N3CCN(CC)CC3)c2c1	44.7µM*	11.6%	3.5%	-32.9%	?	-24.0%
Cc1nn(-c2ccccc2)c(Oc2ccccc2)c1C=O	11.0%[59 µM]	92.1%	4.0%	4.9%	11.5%	11.3%
CCOc1cc(C2C(C#N)=C(N)OC(C)=C2C(C)=O)cc(Br)c1O (stereo unspecified)	?	-16.9%	6.9%	89.1µM*	?	-5.3%[11.4 µM]
COc1ccccc1N(C)C(=O)c1cc(S(=O)(=O)N2CCCC2)cn1C	-3.6%	14.7%	10.0%	-13.6%	-25.7%	-6.0%
O=C(CN1CCN(c2ccc(O)cc2)CC1)N1CCc2ccccc21	10µM*	?	39.8µM*	79.4µM*	-36.6%	·
COc1ccc(N2CC(C(=O)Nc3ccccc3-c3nc(-c4ccc(C)cc4)no3)CC2=O)cc1 (stereo unspecified)	4.7%[59 µM]	3.9%	·	-22.2%	7.6%	·
O=C(CSc1nc(=O)[nH]c2c1CCCC2)NCc1ccccc1	8.2%[59 µM]	20.3%	·	-1.6%	1.0%	·
CC1/C(=N/O)CC(c2ccco2)NC1c1ccco1 (stereo unspecified)	10.9%[59 µM]	12.4%	-5.7%	-10.4%	-0.5%	-3.1%
N[C@@H](Cn1cc(F)c(=O)[nH]c1=O)C(=O)O	·	·	56.2µM*	·	·	·
CN(C)Cc1cccc([N+](=O)[O-])c1O	50.1µM*	22.3%	8.3%	-20.6%[11.4 µM]	-17.0%	1.3%
O=C(C1CCCN(S(=O)(=O)c2cccs2)C1)N1CCN(c2cccc(Cl)c2)CC1 (stereo unspecified)	-18.0%[59 µM]	22.9%	·	-17.4%	-10.7%	·
COc1ccc(CCNC(=O)CCOc2cc(C)ccc2C)cc1OC	-3.0%	33.4%	13.3%	-9.0%	-13.0%	·
Cc1ccc(NC(=S)NN2CCN(C)CC2)c(C)c1	6.8%[59 µM]	42.2%	1.3%	-6.7%	0.7%	7.6%
Cc1sc(NC(=O)CN2CCCC2)nc1-c1ccc2c(c1)CCN2C(=O)c1cccc(F)c1	?	-9.8%	-3.6%	?	?	·
Cc1ccc2nc(C)cc(C(=O)OCC(=O)c3ccc(Cl)c([N+](=O)[O-])c3)c2c1	·	0.1%	-4.3%	?	?	-4.8%
SMILES	G9a inh	HP1b binding inh	Sfp PPTase inh	JMJD2A Tudor	BAZ2B block	L3MBTL1 block
O=C(NC(NC(=S)Nc1ccccc1C(=O)O)C(Cl)(Cl)Cl)c1ccco1 (stereo unspecified)	10µM*	-27.2%	39.8µM*	79.4µM*	-1.7%	8.4%
COCC#Cc1ccc(C2NC(C(=O)O)CCC2C)cc1 (stereo unspecified)	·	·	13.2%	·	·	·
CN1C/C(=C/c2ccsc2)C(=O)/C(=C/c2ccsc2)C1	?	-9.7%	-13.6%	?	?	2.3%
COc1ccc(S(=O)(=O)N(C)C[C@H]2Oc3c(NS(=O)(=O)c4cn(C)cn4)cccc3C(=O)N([C@H](C)CO)C[C@@H]2C)cc1	·	31.5%	·	-16.3%	·	4.2%
COC(=O)c1ccc(N2CCN(CC(=O)c3ccc(-c4ccccc4)cc3)CC2)c([N+](=O)[O-])c1	44.7µM*	11.7%	?	-27.4%	-36.3%[57.1 µM]	-9.0%
CCN(c1ccc(NC(=O)COC(=O)c2cc3ccccc3oc2=O)cc1)C(C)C	22.4µM*	?	3.6%	28.2µM*	31.6µM*	?
Cc1ccc(-c2nc3ccccc3s2)cc1NC(=S)NC(=O)/C=C/c1ccco1	50.1µM*	8.3%	-13.5%	-26.1%	?	-0.1%
COC(=O)c1ccc(N=NNc2ccc(C(=O)OC)cc2)cc1	-25.6%[59 µM]	17.8%	5.3%	-8.6%	-28.9%	-3.0%
N#C/C(=C\c1ccc(-c2ccc(C(=O)O)cc2)o1)c1nc2ccccc2[nH]1	-37.1%[59 µM]	?	-12.1%	89.1µM*	-0.9%	-9.1%
CC1(C)CC(=O)C(/C=N/n2cnc3ccccc3c2=O)=C(O)C1	8.4%[2.33 µM]	33.6%	-6.0%	39.8µM*	50.1µM*	·
Cc1ccc2nc(NC(=S)NC(=O)c3cccs3)sc2c1	19.7%	-5.3%	12.9%	?	-4.8%	6.8%
COc1cccc(C(=O)NCCS(=O)(=O)NCCc2ccccc2)c1	44.7µM*	22.6%	·	-2.9%	6.2%	-0.9%
COc1cc(NC(=O)c2noc3c2CCC3)c(OC)cc1Cl	?	?	?	44.7µM*	50.1µM*	·
Cc1cccc(C(=O)NNC2=C(C(=O)C(F)(F)F)CCC2)c1O	?	-22.0%	3.4%	79.4µM*	17.8µM*	·
Cc1ccccc1NC(=S)NC(=O)/C=C/c1ccco1	·	?	?	?	56.2µM*	?
NC(=O)C1CCN(C(c2ccccc2Cl)c2nnnn2Cc2ccc3c(c2)OCO3)CC1 (stereo unspecified)	-32.9%	36.8%	17.3%	-12.2%	-20.1%	1.1%
CCOC(=O)C(=N/O)/C(C)=N/NC(C)=O	7.08µM*	8.2%	?	-12.4%	-5.0%	·
Cc1ccc(-c2cccc(CN3CCN(C(C)C)C(CCO)C3)c2)o1 (stereo unspecified)	44.7µM*	19.9%	-20.2%	-24.1%	-31.6%	-13.2%
C=CCn1c(Cc2cccs2)nnc1SCC(=O)NCc1ccco1	44.7µM*	18.8%	7.9%	?	?	·
CCN1CCN(c2ccc(S(=O)(=O)N3CCCCC3)cc2NC(=O)CC(NC(C)=O)c2ccccc2)CC1 (stereo unspecified)	-30.1%[0.501 µM]	18.3%	·	-16.4%	-8.2%	-3.3%
COc1cccc(NC(=O)c2cc(-c3ccco3)nc3ccccc23)c1	·	-21.3%	·	?	·	·
